Methyltransferases: Primary Screen for Target Class Profiling of Small Molecule Inhibitors of Methyltransferases; calls only at 40 µM; AID 1745853, 2022; purified enzyme, MTase-Glo SAH luminescence; active compounds read low; 3.9% of 25,000 active; call rule not given here
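Each enzyme was reacted with SAM and its substrate, with compounds tested once at 40 uM; SAH formed was read by MTase-Glo luminescence.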
MTase-Glo ctr: Counterscreen for Target Class Profiling of Small Molecule Inhibitors of Methyltransferases; shares compounds with Methyltransferases; MTase-Glo coupled enzymes, SAH conversion luminescence, no MTase; Potency, µM (doses to about 57.3 µM), inactives show at the highest dose activity change, negative = inhibition, most hits filed as inhibitors; 6% of 180 active; active = well fitted inhibition curve with a large enough effect; inconclusive = small, poorly fitted or top-dose-only effect; also: potency is read from the fitted curve at half-maximal effect
Active calls of the source: *; i = inactive; ? = inconclusive; + = active, no number; [ ] = another dose, or the depositor's remark. Many of the other results were omitted from the sample, so hits are more common in it than they were. % is scaled to controls: 0 for no effect and ±100 for the full control effect.

SMILES	Methyltransferases	others
CCCn1c(=O)c2ccc(C(=O)NCC(C)C)cc2n2c(SCC(=O)c3ccc(F)cc3)nnc12	i
O=C(c1c(F)ccc(NS(=O)(=O)N2CC[C@@H](F)C2)c1F)c1c[nH]c2ncc(-c3cnc(C4CC4)nc3)cc12	i
Cc1ccc(N2C(=O)CSc3c(c4ccccc4n3C)C2C(=O)NCCCOC(C)C)cc1C (stereo not drawn)	i
Cc1ccc(Cn2c(=O)c3ccccc3n3c(CCC(=O)NC4CCN(Cc5ccccc5)CC4)nnc23)cc1	i
Cc1ccc(S(=O)(=O)c2nnn3c2nc(NCc2ccccc2)c2ccccc23)cc1	i
CC(C)CNc1ccc2c(n1)C(C)(C(=O)NCc1cccnc1)CN(Cc1ccccc1)C2 (stereo not drawn)	i
COc1ccc(CC(=O)Nc2ccc3ncnc(N4CCCC4)c3c2)c(Cl)c1	+	MTase-Glo ctr=?
CC1(C(=O)NC2CCCCCC2)Cn2c(cc3sccc32)C(=O)N1CCCc1ccccc1 (stereo not drawn)	i
CC(=O)N1CCN(C(=O)Cc2ccc(Nc3ncc(F)c(Nc4ccc(C(=O)Nc5ccccc5Cl)cc4)n3)cc2)CC1	i
CCc1ccc(N2C(=O)c3cc(-c4ccc(OC)cc4)nn3CC2(C)C(=O)NC2CCCCC2)cc1 (stereo not drawn)	i
Cc1ccc(NS(=O)(=O)c2ccc3c(c2)NC(=O)CC(=O)N3)c(C)c1	i
COc1ccc(-c2[nH]nc3ncc(C(=O)N4CCC(c5ccccc5)CC4)nc23)c(C)c1	+	MTase-Glo ctr=-11%[85.7 µM]
Cn1c(=O)n(C)c2cc(S(=O)(=O)N3CCN(c4ccc(Cl)cc4)CC3)ccc21	i
Cn1c(=O)c2ccnn2c2ccc(C(=O)NCC3CCN(Cc4ccccc4F)CC3)cc21	+	MTase-Glo ctr=0%
C=C(CO)C(=O)O[C@H]1C[C@@]23O[C@@H]2CC/C(=C/[C@H]2OC(=O)C(=C)[C@H]12)CO[C@H]3O	i
CCC1c2ccc(C)n2CCN1C(=O)Nc1cccc(C)c1 (stereo not drawn)	i
CCOc1ccc(NC(=O)c2ncn3c2C(=O)N(C2CC2)C(C)(C(=O)NCc2ccccc2OC)C3)cc1 (stereo not drawn)	i
CCC(C)NC(=O)c1ccc2c(=O)n(C(C)C)c3nn(C)c(=O)n3c2c1 (stereo not drawn)	i
C=CCNC(=O)c1ccc2c(=O)[nH]c3c(C(=O)NC(C)C)sc(=S)n3c2c1	i
Clc1ccc(Cn2c(CN3CCCC3)nc3ccccc32)cc1	i
OCC1OC(Oc2cc(O)cc(/C=C/c3ccc(OC4OC(CO)C(O)C(O)C4O)cc3O)c2)C(O)C(O)C1O (stereo not drawn)	i
CCCN1C(=O)c2c(C(=O)Nc3cc(Cl)ccc3OC)ncn2CC1(C)C(=O)NC1CCCC1 (stereo not drawn)	i
CC1CC(C)CN(S(=O)(=O)c2ccc3c(c2)oc(=O)n3CC(=O)N2CCc3ccccc3C2)C1 (stereo not drawn)	i
CCOc1ccc(NC(=O)Cn2c(=O)oc3cc(S(=O)(=O)N4CCCC4)ccc32)cc1	i
COc1ccc(-c2cc3n(n2)CC(C)(C(=O)NC2CCCCC2)N(Cc2cccc(F)c2)C3=O)cc1 (stereo not drawn)	i
SMILES	Methyltransferases	others
COc1cccc(CN2C(=O)c3ccc(-c4ccco4)n3CC2(C)C(=O)NC2CCCCC2)c1 (stereo not drawn)	i
Cc1noc(C)c1[S+](=O)([O-])N1CCn2c(nn(-c3ccc(C(F)(F)F)cc3)c2=O)C1	+	MTase-Glo ctr=-3%
CCCn1c(=O)c2ccc(Cl)cc2n2c(=O)n(CC(=O)Nc3ccc(C)cc3Cl)nc12	i
CC1CCCN(C(=O)Cn2c(=O)oc3cc(S(=O)(=O)NCc4ccccc4)ccc32)C1 (stereo not drawn)	i
COC(=O)c1cc2n(n1)CC(C)(C(=O)NC1CCCC1)N(c1ccc(Cl)cc1C)C2=O (stereo not drawn)	i
Cc1noc2c(N3CCOCC3)cc(-c3cccs3)nc12	+	MTase-Glo ctr=2%[85.7 µM]
CCOC(=O)c1cc2n(n1)CC(C)(C(=O)NCCC(C)C)N(c1ccc(C)cc1)C2=O (stereo not drawn)	i
COc1cccc(CN2C(=O)c3nc4ccccc4n3CC2(C)C(=O)NC2CCCCCC2)c1 (stereo not drawn)	i
Cn1cnc(CN2CCNc3cc(Nc4ccccc4)ncc3C2)c1	+	MTase-Glo ctr=3%[85.7 µM]
Cc1c(Cl)cccc1NC(=O)N1Cc2c(sc3c2CCCC3)-n2cccc2C1C(C)C (stereo not drawn)	i
Cc1ccc(CNC(=O)Cn2nc3n(CCc4ccccc4)c(=O)c4ccccc4n3c2=O)cc1	i
CC(=O)c1ccc(O[C@@H]2O[C@H](CO)[C@@H](O)[C@H](O)[C@H]2O)cc1	i
CC(C)CCn1c(=O)c2ccccc2n2c(SCC(=O)NCc3ccccc3Cl)nnc12	i
CC(C)CCn1c(=O)c2ccccc2n2c(SCC(=O)Nc3cc(F)ccc3F)nnc12	i
Cc1cccc(NS(=O)(=O)c2ccc3[nH]c4c(c3c2)CCCC4)c1C	i
CCOc1ccc(CN2C(=O)c3cc4ccccc4n3CC2(C)C(=O)NCc2ccccc2OC)cc1OC (stereo not drawn)	i
COc1ccc(CN2CCCC(COc3ccccc3C(=O)NC3CC3)C2)c(OC)c1 (stereo not drawn)	+	MTase-Glo ctr=-5%
COc1ccc(CNC(=O)CCc2nnc3n(Cc4ccc(Cl)cc4)c(=O)c4ccccc4n23)cc1	i
C=C1C(=O)OC2C1CCC1(C)C(O)CCC(=C)C21 (stereo not drawn)	+
CC(C)c1nccn1CCCNC(=O)c1ccc(N2CCCC(CO)C2)nc1 (stereo not drawn)	+	MTase-Glo ctr=1%
CC(NC(=O)c1cc2n(n1)CC(C)(C(=O)NC1CCCC1)N(C)C2=O)c1ccccc1 (stereo not drawn)	i
CC/C(=C(\c1ccc(O)cc1)c1ccc(OCCNC)cc1)c1ccccc1	i
COc1ccc(CNc2cc3c(cn2)CN(Cc2ccccc2)CCN3)cc1OC	+	MTase-Glo ctr=-1%[85.7 µM]
Cc1ccc(CNS(=O)(=O)c2cc3[nH]c(=O)[nH]c3cc2C)cc1	i
CC(=O)N1CCC(C(=O)N2CCCC(c3nc4ncccc4[nH]3)C2)CC1 (stereo not drawn)	i
SMILES	Methyltransferases	others
Cn1ccc2c(C(=O)NCCc3cnc[nH]3)nc(-c3ccc(N4CCOCC4)cc3)cc21	+	MTase-Glo ctr=2%[85.7 µM]
CCCn1c(=O)c2ccc(C(=O)NC3CCCC3)cc2n2c(=O)n(Cc3ccc(F)cc3)nc12	i
O=C(CCc1nnc2n(CCc3ccccc3)c(=O)c3ccccc3n12)N1CCN(c2ccccn2)CC1	i
CCNC(=O)NC1(CCOC)CCN(S(=O)(=O)c2cc(OC)ccc2OC)CC1	i
N#Cc1cnc(N2CC3CCC(C2)N3CC(F)(F)F)s1	+	MTase-Glo ctr=-2%[85.7 µM]
O=C(c1cc(F)ccc1F)N1CCCCC1c1nc(-c2cnccn2)n[nH]1 (stereo not drawn)	i
Cc1cccc(Cn2nc3n(C(C)C)c(=O)c4ccc(C(=O)NCC(C)C)cc4n3c2=O)c1	i
CC1CCC(NC(=O)CCc2nnc3n(Cc4ccccc4)c(=O)c4ccccc4n23)CC1 (stereo not drawn)	i
COc1cc(CO)cc(OC)c1O[C@@H]1O[C@H](CO)[C@@H](O)[C@H](O)[C@H]1O	i
COc1ccccc1N1CCN(c2ncnc3n[nH]c(Br)c23)CC1	+
O=C(CCCc1nnc2n3nc(-c4ccccc4)nc3c3ccccc3n12)N1CCN(c2ccccc2F)CC1	i
Cc1ccc(Cn2c(=O)c3ccccc3n3c(-c4ccccc4C)nnc23)cc1	i

Screening results as filed in PubChem.
